Assay outcomes as filed in PubChem.
Ins promoter up: MIN6 insulin promoter up-regulation | MIN6 insulin promoter-GFP reporter, high-content imaging; active compounds read high | z-score at 5 µM | 190,000 compounds, 0.3% hits | AID 1625;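 active = z-score above 3 at 5 µM with at least 500 cells counted in the well; inconclusive = wells under 500 cells, flagged as cytotoxic or low count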
Lmaj promast: Leishmania major promastigote growth inhibition. 200,000 compounds, 9% hits. inhibition, % at 10 µM. Leishmania major promastigotes, resazurin fluorescence viability. AID 1063; in the data active = inhibition above about 50%;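 also: promastigotes grown with compound for 44 hours at 28 °C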
KCC2 mod: modulates chloride dependent transport by human KCC2. B-score of Tl+ flux slope (higher = more flux/activation; lower = inhibition) at 10 µM. KCC2 cells, thallium flux FluoZin-2 fluorescence. 190,000 compounds, 2.2% hits. Q9H2X9. AID 1456;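 active = thallium flux slope and its plate-corrected score both differing from the plate sample mean at a set confidence after two filtering rounds, in either direction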;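 also: slope of fluorescence scaled to starting intensity during 10 to 20 s after thallium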
ROMK mod: modulates human ROMK potassium channel activity. Tet-inducible ROMK, thallium flux fluorescence; actives lie on both sides. B-score at 10 µM. 130,000 compounds, 2% hits;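 active = signal ratio slope over the read window, or its plate-corrected B-score, at least 3 SD from the plate mean, either direction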;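 also: B-score of the F/F0 ratio slope over 7 to 12 s after thallium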
Target sequence (P48048 whole entry, looked up): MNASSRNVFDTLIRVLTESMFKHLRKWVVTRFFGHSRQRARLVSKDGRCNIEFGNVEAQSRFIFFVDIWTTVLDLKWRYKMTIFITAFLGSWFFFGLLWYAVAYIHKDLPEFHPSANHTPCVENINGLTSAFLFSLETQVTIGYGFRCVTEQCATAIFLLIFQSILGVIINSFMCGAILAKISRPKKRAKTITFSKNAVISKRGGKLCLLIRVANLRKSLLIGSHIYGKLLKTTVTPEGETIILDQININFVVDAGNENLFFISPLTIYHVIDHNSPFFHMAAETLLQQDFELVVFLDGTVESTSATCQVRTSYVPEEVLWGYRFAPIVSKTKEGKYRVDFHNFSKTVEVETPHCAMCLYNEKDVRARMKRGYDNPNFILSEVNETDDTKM
WT yeast gro inh: growth inhibition of WT yeast, mitochondrial fusion screen; 190,000 compounds, 2.1% hits; mitochondrial fusion phenotypic screen, WT strain; inhibition, % at 10 µM; in the data active = inhibition above about 58%; tested in S. cerevisiae
INS promoter inh: TRM-6 insulin promoter activity inhibition | 130,000 compounds, 0.9% hits | inhibition, % at 2 µM | TRM-6 cells (human fetal islet line), insulin promoter-eGFP reporter, imaging; reporter expression induced with tamoxifen;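 active = inhibition above the mean plus 3 SD, with well images judged a real hit on visual review, cut at about 60% in these data, passing the limit was not always enough; inconclusive = inhibition over the cutoff but images rejected on review; inactive = inhibition not above the cutoff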
* = called active by the depositor; ? = inconclusive; · = no result given. This is a sample that favours compounds with a hit; in the whole collection about 12% have one here.

SMILES	Ins promoter up	Lmaj promast	KCC2 mod	ROMK mod	WT yeast gro inh	INS promoter inh
COc1ccccc1NC(=O)CSc1nnnn1Cc1ccccc1	-1.1	-4	·	0.86	8	45
O=C1C2CC=C(Cl)CC2C(=O)N1CCCCCCN1C(=O)C2CC=C(Cl)CC2C1=O (centres undefined)	·	-2	·	-1.2	-8	-23
O=c1c2[nH]c3ccccc3c2ncn1Cc1ccccn1	0.26	-5	1.1	0.042	12	15
C/C(=N\Nc1cccc(Cl)c1)c1ccc(-n2ccnc2)cc1	-0.63	1	0.67	1.5	66*	-21
CC1CCN(C(=O)c2ccc(S(=O)(=O)Cc3ccccc3F)c([N+](=O)[O-])c2)CC1	0.46	93*	-0.17	-0.71	-59	-5
O=C(Nc1nnc(-c2ccc3c(c2)CCCC3)o1)c1ccccc1	0.89	96*	79*	·	75*	·
O=C(/C=C\c1cccs1)N1CCN(Cc2ccc3c(c2)OCO3)CC1	1.3	9	-0.46	-0.38	-17	29
Cc1onc(-c2c(F)cccc2Cl)c1C(=O)NCCO	0.03	-2	1.2	0.1	-26	59
Cc1nn(-c2ccccc2)nc1C(=O)NN	0.05	·	·	·	·	·
COc1ccc(OCCN(C)Cc2ccccc2)cc1	·	12	0.16	0.67	11	50
c1ccc(-n2ncc3c(N4CCN(c5ccccn5)CC4)nc(N4CCCCCC4)nc32)cc1	4.1*	34	0.12	1.3	22	·
CCN1C(=S)SC(=O)C1=C1C=C(C)N(Cc2ccco2)C(C)=C1	1.6	-6	-1	·	13	-41
Cc1c(C#N)c(NC(=O)CCl)n(Cc2cccs2)c1C	-1.3	80*	0.32	-0.49	-20	·
CC(Nc1cccc2ccccc12)C(=O)N/N=C/c1ccc([N+](=O)[O-])cc1 (centres undefined)	-0.19	0	-0.45	-1.2	45	32
COc1cccc(Nc2ncnc3ccccc23)c1	-0.05	62*	-0.91	-0.32	0	-3
Cc1ccc(NC(=O)/C(=C/c2cccc(Br)c2)NC(=O)c2ccco2)cc1	0.29	90*	-0.61	0.26	20	12
COC(=O)c1cn(NC(=O)Cc2cccc(OC)c2)c(=O)c2ccccc12	-0.02	-5	0	-0.57	0	-29
Cc1ccc(S(=O)(=O)NCCSc2nnnn2-c2ccc(C(N)=O)cc2)cc1	0.87	25	0.14	·	14	·
Cc1ccc2cc(CN(CC3CCCO3)C(=S)Nc3ccccc3)c(=O)[nH]c2c1C (centres undefined)	-1.5	67*	-2.1	-1.4	22	0
Cc1ccc(/C=C/c2ccc(=O)n(Cc3ccccc3Cl)n2)cc1	·	-2	·	·	62*	43
CC(=O)Nc1ccc(N2CCCCC2)c(C(=O)Nc2cccc(C)c2)c1	-0.36	81*	-0.94	·	42	-10
O=C(/C=C(/c1ccc(Cl)cc1)n1cncn1)c1ccccc1	0	94*	0.74	-0.4	-6	22
O=C1/C(=C/c2ccco2)SC(=S)N1C1CCS(=O)(=O)C1 (centres undefined)	1.6	93*	0.077	-0.89	5	-50
CCCOc1ccc(C(=O)Nc2nc(C)c(Cc3ccc4c(c3)OCO4)s2)cc1	-0.11	64*	0.056	1.2	3	-8
C=CCNC(=O)CC(=O)N/N=C/c1ccc(F)cc1	0.45	-3	0.32	·	4	·
SMILES	Ins promoter up	Lmaj promast	KCC2 mod	ROMK mod	WT yeast gro inh	INS promoter inh
O=C(O)CSCc1cnn(-c2ccccc2)c1-n1cccc1	·	-1	-1.1	·	8	·
Cc1ccc2[nH]c(=O)c(CN(CC3CCCO3)C(=S)NCc3ccco3)cc2c1 (centres undefined)	0.95	57*	-0.015	·	-2	-67
O=[N+]([O-])c1cccc2ccc(/C=C/c3ccc(F)cc3)nc12	-0.18	57*	-0.19	·	15	4
Cc1cc(=O)n2[nH]c(-c3ccc(C(C)(C)C)cc3)cc2n1	-0.51	100*	-0.56	-0.085	4	-36
O=C(CSc1ncnc2scc(-c3ccccc3)c12)N1CCN(c2ccccc2F)CC1	·	55*	-2	·	11	14
Nc1nc(SCC(=O)N2CCOCC2)n[nH]1	-0.78	-5	0.9	-0.037	3	·
CC1=C(C#N)C(=O)N(C)C(C)(C)C1	0.62	-6	2.8*	1.5	-3	-3
CCCCCn1c(C(Cc2ccccc2)NC(C)=O)nc2ccccc21 (centres undefined)	1.5	8	-0.36	·	6	·
O=C(NN1C(=O)/C(=C/c2cccs2)SC1=S)c1ccncc1	0.13	·	-1.7	·	·	·
CN(C1=C(NC(=O)c2ccc(Cl)cc2)C(=O)c2ccccc2C1=O)c1ccccc1	0.66	64*	-1.6	·	73*	·
OCC1(Cc2cccc(Cl)c2)CCCN(Cc2cn[nH]c2C2CCCCC2)C1 (centres undefined)	·	36	0.079	-1.9	-9	·
COCCCNC(=O)c1ccccc1Oc1ccccc1	-0.49	5	0.78	·	0	17
CCOC(=O)Cc1csc(NC(=O)Cc2ccc([N+](=O)[O-])cc2)n1	1.3	-1	0.47	0.28	10	-41
C/C=C(\C)CN1CCN(c2cc(C)ccc2C)CC1	·	3	·	-0.081	59*	·
Nc1nc(Sc2ccc([N+](=O)[O-])cc2[N+](=O)[O-])n[nH]1	0.16	·	0.49	0.0033	·	·
CCOC(=O)C1(Cc2ccc(Cl)cc2)CCN(C(=O)c2cnc(C)cn2)CC1	0.27	·	0.00023	·	·	·
CC1=Nc2ccccc2N=C(NC(=O)CSC(=S)N2CCN(C)CC2)C1c1ccccc1 (centres undefined)	-0.74	·	-0.29	·	·	·
O=C(N/N=C/c1c[nH]c2ccccc12)c1sc2ccccc2c1Cl	-0.14	15	0.13	·	33	·
O=C(Nc1ccc(NC(=S)NC(=O)c2ccccc2F)cc1)c1cccs1	-0.74	96*	-0.43	-0.0027	63*	·
O=C(Cc1ccccc1)NCc1ccc2c(c1)OCO2	1	-4	·	1.1	2	10
Cn1ncc(Br)c1C(=O)N1CCN(C(=O)c2ccco2)CC1	-0.05	-7	0.8	·	11	0
Cn1cc(C(=O)CCl)c2ccccc21	-1.9	92*	0.9	-0.97	-18	·
Cc1ccc2cc(CCNC(=O)c3cccs3)c(=O)[nH]c2c1C	-0.13	-3	-0.77	-0.028	5	-2
NC(=S)n1[nH]c(-c2ccc([N+](=O)[O-])cc2)c(N=Nc2ccccc2[N+](=O)[O-])c1=O	0.73	20	0.016	2	9	-13
